# Screening data from PubChem.
# Only some compounds are listed: those with a hit (about 4% of all), similar ones and a draw of the others.
# Measles CPE – protection of cells from measles virus. protection (pct of control), % at 4 µM. AID 841. actives 1.5% (n = 140,000). Measles virus-infected cells, CPE protection, absorbance; in the data active = protection mostly above about 24%, no sharp cut-off; inactive = mostly below about 26%
# Arbovirus inh – blocks arbovirus infection; arbovirus infection cell-based antiviral screen; inhibition, % at 10 µM; actives 0.37% (n = 200,000); in the data active = inhibition above about 30%
# KCC2 mod – modulates chloride dependent transport by human KCC2. B-score of Tl+ flux slope (higher = more flux/activation; lower = inhibition) at 10 µM. KCC2 cells, thallium flux FluoZin-2 fluorescence. actives 2.2% (n = 190,000). Q9H2X9;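 active = thallium flux slope and its plate-corrected score both differing from the plate sample mean at a set confidence after two filtering rounds, in either direction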;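 also: slope of fluorescence scaled to starting intensity during 10 to 20 s after thallium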
# ROMK mod – human ROMK K+ channel modulation, primary screen. AID 1918. B-score at 10 µM. P48048. Tet-inducible ROMK, thallium flux fluorescence; actives lie on both sides. actives 2% (n = 130,000);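 active = signal ratio slope over the read window, or its plate-corrected B-score, at least 3 SD from the plate mean, either direction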;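 also: B-score of the F/F0 ratio slope over 7 to 12 s after thallium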
# Target sequence (P48048 whole entry, looked up): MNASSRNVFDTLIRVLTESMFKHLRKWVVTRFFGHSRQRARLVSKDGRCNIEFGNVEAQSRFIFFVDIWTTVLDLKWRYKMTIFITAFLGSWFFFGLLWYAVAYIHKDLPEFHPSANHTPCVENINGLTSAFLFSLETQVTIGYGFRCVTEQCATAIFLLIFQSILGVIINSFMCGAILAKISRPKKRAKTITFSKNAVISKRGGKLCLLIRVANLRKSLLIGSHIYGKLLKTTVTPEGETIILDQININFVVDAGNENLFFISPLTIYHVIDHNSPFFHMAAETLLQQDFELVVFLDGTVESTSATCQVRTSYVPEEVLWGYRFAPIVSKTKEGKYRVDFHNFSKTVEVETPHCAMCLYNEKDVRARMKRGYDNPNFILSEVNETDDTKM
# HSV augment – HSV replication enhancement; actives 0.005% (n = 220,000); maximum fold increase; HSV replication augmentation in cells, fold increase; in the data active = maximum fold increase above about 1.5; inconclusive = no clear call, values can overlap the other calls; tested in PC3 cells
# KCC2 sec1 – confirmation of human KCC2 transport modulators. shares compounds with KCC2 mod. HEK293-KCC2, thallium flux, FluoZin2 fluorescence; active compounds read high. normalised thallium flux (F/F0 slope) at 10 µM. actives 15% (n = 3,700). AID 1713;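 active = thallium flux slope above the same plate's solvent-only control mean plus 3 SD; inconclusive = the two replicate wells disagree; inactive = no significant difference from solvent-only control wells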
# KCC2 bumet counter – thallium flux persisting under bumetanide in KCC2 cells, counter-screen secondary assay; shares compounds with KCC2 mod; actives 49% (n = 3,700); normalized thallium flux at 10 µM; HEK293-KCC2 + bumetanide/ouabain, thallium flux FluoZin2; active compounds read high;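 active = thallium entry rate above the same plate's blocked-transporter control wells by more than 3 SD; inconclusive = the two repeat wells disagree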;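 also: raw slope of fluorescence over initial fluorescence between 10 and 20 s after thallium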
# KCC2 sec2 – confirmation of human KCC2 transport modulators. shares compounds with KCC2 mod. HEK293-KCC2, thallium flux FluoZin2 fluorescence; actives lie on both sides; F/F0 rise rate, 10–20 s post-thallium. normalized thallium flux at 10 µM. actives 23% (n = 3,700). AID 1715;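 active = thallium flux slope more than 3 SD above or below the plate's solvent-only control mean, mostly below; inconclusive = the two repeat wells disagreed; inactive = no significant shift from solvent-only controls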;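 also: raw slope with 0.1% DMSO as baseline and bumetanide as block control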
# HEK counter1 – acts in parental HEK cells, KCC2 counter-screen. shares compounds with KCC2 mod. HEK293 parental cells, thallium flux FluoZin2, ouabain; baseline-ratio fluorescence slope, 10–20 s after thallium. thallium flux rate (normalised fluorescence) at 10 µM. actives 46% (n = 3,700);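 active = thallium flux rate significantly above the same plate's solvent-only control wells, beyond their mean plus 3 SD; inconclusive = the two replicate wells gave conflicting results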
# KCC2 retest ouab – KCC2 (human) modulation, ouabain retest. shares compounds with KCC2 mod. actives 48% (n = 3,700). raw Tl+ flux slope (below DMSO = inhibition, above = activation) at 10 µM. HEK293-KCC2, thallium flux FluoZin2 fluorescence; bidirectional: low = inhibitor, high = activator;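 active = thallium flux slope beyond 3 SD from same-plate DMSO control mean in most replicates, usually higher, sometimes lower; inconclusive = repeat tests gave conflicting results; inactive = no significant difference from controls in most replicates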;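 also: slope of initial-normalized fluorescence between seconds 10 and 20 after thallium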
# HEK counter2 – counter-screen for KCC2 modulators: effect in parental HEK293 cells | thallium flux slope at 10 µM | shares compounds with KCC2 mod | thallium flux FluoZin-2 fluorescence slope | actives 33% (n = 3,700);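 active = thallium flux slope above the same plate's solvent-control mean plus 3 SD in both duplicate wells; inconclusive = duplicate wells that disagreed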;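 also: run without ouabain in cells lacking the KCC2 cotransporter; slope of fluorescence scaled to its starting value between 10 and 20 s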
# * = called active by the depositor; i = inactive; ? = inconclusive; · = not tested or not shown.
SMILES,Measles CPE,Arbovirus inh,KCC2 mod,ROMK mod,HSV augment,KCC2 sec1,KCC2 bumet counter,KCC2 sec2,HEK counter1,KCC2 retest ouab,HEK counter2
C=CCn1c(-c2ccc(Cl)cc2)c[nH]c1=S,16.1,5.3,5.15*,-0.425,i,?,0.0295*,0.0343,0.0112*,0.0255,?
N#Cc1cccnc1N1CCN(C(=O)c2ccco2)CC1,·,·,0.173,-0.00844,i,·,·,·,·,·,·
Cc1ccccc1Nc1nc(=O)c2cc([N+](=O)[O-])ccc2s1,6.3,5.0,4.2*,·,i,0.00575,0.02*,0.0359,0.0163*,0.0307*,0.0164*
CCCNC(=O)CN1C(=O)NC(CCSC)C1=O (stereo unspecified),·,·,-0.352,·,i,·,·,·,·,·,·
O=[N+]([O-])c1ccc(C2=NN(CCO)C(=Nc3ccc(OC(F)(F)F)cc3)SC2)cc1,·,·,0.272,·,i,·,·,·,·,·,·
CC1(C)CC2CC(C)(CN2/C=C2/CCCCC2=O)C1 (stereo unspecified),·,·,-0.647,·,i,·,·,·,·,·,·
CCOc1ccc(NC(=S)NNC(=O)c2ccc(Br)cc2)cc1,·,14.9,23.9*,1.5,i,0.0141*,0.0554*,0.039,?,0.0461*,?
O=C(NC(=S)Nc1ccc2c(c1)OCCO2)c1ccco1,·,·,99.9*,·,i,0.0228*,0.0995*,0.04,0.0834*,0.0702*,0.0425*
Cc1c(N2C(=O)/C(=C/c3ccccc3)SC2=S)c(=O)n(-c2ccccc2)n1C,2.8,-0.4,-7.63*,·,i,0.00687,?,0.0271*,0.008,0.0144*,?
CCCC(=O)NC(C)c1nc(-c2ccc(C)cc2)no1 (stereo unspecified),·,·,·,·,i,·,·,·,·,·,·
CCC(=O)NNC(=O)c1cc(COc2cc(Cl)cc(Cl)c2)on1,·,·,8.62*,0.597,i,0.00681,0.0176*,0.031,0.0175*,?,0.0141*
O=C(N/N=C/c1cn(-c2cccs2)nc1-c1ccccc1)c1ccccc1O,20.1,-2.2,5.44*,-0.0884,i,0.00963,0.019*,0.0325,0.0106*,0.0226,?
COC(=O)C1=C[C@@H](C(=O)OC)[C@@H]2C3=C(C(=O)[C@@]2(C)NC(=O)c2ccccc2)[C@H](C)n2c(=O)n(C)c(=O)n2[C@@H]3C1,·,·,·,·,i,·,·,·,·,·,·
COCCN(C(=O)CNC(=O)c1cccs1)C(C(=O)NC1CCCC1)c1cccs1 (stereo unspecified),22.8,0.1,-0.0519,·,i,·,·,·,·,·,·
COc1ccc(C(=O)c2nccc3ccccc23)cc1,·,-3.8,-1.47,-1.34,i,·,·,·,·,·,·
CCc1ccc(NC(=O)CNC(=O)c2cn(-c3ccccc3OC)c(=O)c3ccccc23)cc1,14.1,4.5,-0.911,-0.946,i,·,·,·,·,·,·
O=C(CNC(=O)c1ccco1)OCC(=O)c1ccc(Cl)cc1Cl,·,3.8,·,0.761,i,·,·,·,·,·,·
N#CCSc1nnc(COc2cccc3ccccc23)n1-c1cccc(Cl)c1,5.1,5.5,7.57*,-0.544,i,0.00719,?,0.0299,0.00812,0.0202,0.011
O=c1c2ccccc2c(-c2n[nH]c(=S)o2)nn1Cc1ccccc1,·,0.6,-4.92*,1.74,i,0.00881,0.00568,?,0.00684,0.0136*,?
Cn1nnnc1SCC(=O)N1CCN(S(=O)(=O)c2ccc(Cl)cc2)CC1,·,7.4,0.65,-0.175,i,·,·,·,·,·,·
Cc1ccc2c(c1)COc1c3ccc(C(=O)N4CCOCC4)cc3nn1-2,·,·,-0.596,·,i,·,·,·,·,·,·
CC(=O)CCC(=O)N1CCCC(CNC(=O)c2ccc(-c3ccccc3)cc2)C1 (stereo unspecified),·,-4.2,-1.93,·,i,·,·,·,·,·,·
CN1CCN(c2ncnc3c2sc2nc(N4CCCC4)c4c(c23)CC(C)(C)OC4)CC1,·,4.7,·,·,·,·,·,·,·,·,·
CSc1cccc(NC(=S)N(CCCN2CCC(C)CC2)Cc2cccs2)c1,·,-9.0,-0.76,-2.81,i,·,·,·,·,·,·
CCC1(c2ccc(Cl)cc2)NC(=S)N(c2ccc(C)c(C)c2)N1 (stereo unspecified),·,·,93.1*,·,i,0.0496*,0.12*,0.0445*,0.102*,0.0871*,0.0376*
SMILES,Measles CPE,Arbovirus inh,KCC2 mod,ROMK mod,HSV augment,KCC2 sec1,KCC2 bumet counter,KCC2 sec2,HEK counter1,KCC2 retest ouab,HEK counter2
O=C(c1ccc2c3n(nc2c1)-c1ccc(Cl)cc1CO3)N1CCCCC1,·,·,-2.23*,·,i,0.00666,0.00477,?,0.00791,?,0.0119
COc1ccc2cc(C(=O)C3CCCN(C(=O)/C=C/c4ccccn4)C3)ccc2c1 (stereo unspecified),·,-2.8,-1.25,-0.768,i,·,·,·,·,·,·
Cc1ccc(C(=O)CSc2ncnc3sc4c(c23)CCC(C)C4)cc1 (stereo unspecified),30.0,-2.1,4.19*,·,i,?,0.0374*,0.0365,?,?,0.0122
CSc1ccc(Cl)c(C(=O)NCCOc2ccccc2)c1,2.6,-1.9,-2.01,-2.01,i,·,·,·,·,·,·
COc1ccc(CC(=O)NC(=S)NNC(=O)COc2c(C)cccc2C)cc1,7.1,-5.0,7.27*,0.129,i,0.0128*,0.0376*,0.0342,0.0149*,?,0.0122*
Cc1ccc(NC(=O)c2ccccc2-c2ccc(C(F)(F)F)cc2)cc1S(=O)(=O)N1CCOCC1,8.0,2.1,3.8*,·,i,0.00554,0.00524,0.0271,0.00737,0.0178,0.0113
CCn1c(SCC(=O)N(Cc2ccccc2)C2CCS(=O)(=O)C2)nc2ccccc2c1=O (stereo unspecified),1.5,-2.4,·,·,i,0.00747,0.0118*,0.0305,0.0112*,?,0.0126*
CC(Sc1nnc(C(F)(F)F)n1C)C(=O)Nc1ccc(S(N)(=O)=O)cc1 (stereo unspecified),·,·,1.65,·,i,·,·,·,·,·,·
CCCCCCCN1N=C(C)C(C(=O)c2ccccc2)C1=O (stereo unspecified),4.8,0.9,3.14*,0.952,·,0.00801,0.0236*,?,0.0145*,0.0298*,0.0174*
Cn1c(=S)n(/N=C/c2ccc3c(c2)OCO3)c2ccccc21,11.5,-0.5,-0.614,·,i,·,·,·,·,·,·
COCCn1c(-c2ccccc2Cl)nc2c(c(=O)c3ccccc3n2C)c1=O,9.3,30.6*,-4.82*,-0.281,i,?,0.00466,0.0213*,0.00583*,0.0104*,0.00895
C=CCn1c(O)c(N=NC(=S)Nc2cccc(C)c2)c2ccccc21,4.2,-20.2,82.2*,1.55,i,0.00628,0.0839*,0.0568*,0.0295*,0.0626*,0.0231*
